An excerpt weighted towards active compounds, which were near 1.7% of everything screened.
GLP-1R inv ag – acts as inverse agonist at human GLP-1 receptor. actives 1.6% (n = 410,000). Potency, µM (titrated, usually from 38.3 µM), for the others: at the top dose activity change, negative = inhibition, usual class: inhibitors. P43220. HEK293 GLP-1R CRE-luciferase, luminescence, 24 h; GLP-1R form is constitutively active; further: on the % scale 0 is the no-effect control and ±100 the full control effect; nearly all actives have a fitted effect of over 55% in size
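qHTS in 1536-well format: reporter HEK293 cells expressing constitutive GLP-1R activity in DMEM + 10% Nu serum, 24 hr with compounds at 37 deg C, luminescence read after 12 min with detection reagent.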
PTHR1 agonist – agonists of human PTHR1 parathyroid hormone receptor. Q03431. HEK293 GP2 PTHR1 cells, GloSensor cAMP luminescence, 1 h. Potency, µM (top dose mostly 115 µM), for inactives: top-dose activation, usual class: activators. actives 0.075% (n = 410,000). AID 743266; further: nearly all actives have a fitted effect of over 55% in size
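HEK-293-derived GP2 cells expressing PTHR1 and a GloSensor cAMP reporter, 3,000/well, plated overnight, given luciferin plus IBMX (each 0.5 mM as added) for 1 h at 37 °C, then compound for 1 h at 37 °C. Luminescence was read after 15 min at room temperature.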
GLP-1R agonist – GLP-1 receptor (human) agonism; P43220; HEK293 GLP-1R CRE-luciferase, luminescence, 4-6 h; cells express a hypersensitive GLP-1R form; Potency, µM (highest dose often 45.6 µM), for the others: at the top dose activation, actives largely listed as activators; actives 0.007% (n = 380,000); AID 624172; further: % of control where 0% means no effect
GLP1R cytotox – cytotoxicity counter-screen for GLP-1 receptor inverse agonists; Potency, µM (series often up to 38.3 µM), for the others: top-dose activity change, negative = inhibition, actives largely listed as inhibitors; HEK293 cAMP-luciferase reporter cells, luminescence, 24 h; AID 624418; actives 0.13% (n = 410,000);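 further: loss of luciferase light is scored as toxicity; on the % scale 0 is the no-effect control and ±100 the full control effect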
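Here, cytotoxicity is scored as loss of luminescence. The MLSMR collection was tested on cells seeded in medium containing 10% Nu serum, with a 24 hr compound exposure preceded by 12 hours of culture.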
* = called active by the depositor; i = inactive; ? = inconclusive; nt = no result shown; [ ] = another dose, or the depositor's remark. The call rests on the fitted dose curve; in most records, active means well fitted curve in the direction sought with a large enough effect; inconclusive means small, poorly fitted or top-dose-only effect, or another doubt; inactive means no such curve, though single readings can be large; an effect the other way counts as inactive or inconclusive. Potency means the concentration at half of the fitted maximal effect.

SMILES	GLP-1R inv ag	PTHR1 agonist	GLP-1R agonist	GLP1R cytotox
CCn1c2ccccc2c2cc(CN3CCN(Cc4ccc(OC)c(OC)c4)CC3)ccc21	?	i	nt	-9%
COc1cccc(N2CCN(C(=O)c3cccn3-c3nnc(N4CCCC4)s3)CC2)c1	14%	-8%	nt	1%
Cc1ccccc1NC(=S)NC(=O)c1cc(-c2ccccc2)nc2ccccc12	7.9µM*	-3%[57.5 µM]	-7%	0%
CCOc1ccc(-c2cc(C(=O)N3CCN(c4cccc(C)c4)C(C)C3)c3ccccc3n2)cc1 (stereo not given)	5µM*	-24%	nt	-15%
Cc1ccccc1S(=O)(=O)N1[C@@H](c2ccc(Br)cc2)C(C(=O)O)=CC[C@H]1c1ccc(Cl)cc1	?	-9%	-5%	-10%
COc1ccc(NC(=O)CC2C(=O)N(c3ccc(C)cc3)C(=O)N2CCc2ccccc2)cc1 (stereo not given)	-29%	-11%	nt	-2%
COc1cc(NC(=O)Cn2c(C)cc(C)c(C#N)c2=O)cc(OC)c1	12%	-24%	nt	23%
C/C(CCc1ccc2c(c1)OCO2)=N\NC(=S)NC(C)C	?	26%	-2%	3.2µM*
Cn1c(=O)n(CCCc2ccccc2)c(=O)c2c1nc1n2CCN1c1ccc(F)cc1	-12%	i	nt	-13%
C=CCc1cccc2cc(-c3nc4ccc(C(=O)O)cc4[nH]3)c(=O)oc12	-28%	-39%	nt	57%
COC(=O)c1ccc(/C=N/OCC(=O)NC2CCCC(C)C2C)cc1 (stereo not given)	?	i	6%	-12%
O=C(CN1CCN(CC(=O)Nc2ccc3c(c2)OC2(CCCCC2)O3)CC1)Nc1cccc(F)c1	10µM*	i	-7%	?
CC(/C=N/NC(=O)c1cccc(F)c1)=C\c1ccccc1	10µM*	-17%	-6%	0%
COc1ccc(NCC(=O)n2c(C)c(C)c3ccccc32)cc1	-6%[7.66 µM]	i	-1%	-7%[7.66 µM]
CC(C)(C)c1ccc(Oc2ccc(NC(=O)c3ccco3)cn2)cc1	2.5µM*	-17%	26%	-28%
CCOc1ccc(-c2nc(CSCC(=O)NC3CCN(Cc4ccccc4)CC3)c(C)o2)cc1	8.9µM*	-31%	8%	6%
O=C(CSc1nc2ccccc2c(=O)n1-c1ccccc1)N1CCc2ccccc2C1	-19%	i	19%	-3%
COc1ccc(C(=O)NCCC2=CCCCC2)cc1	?	-26%	-3%	-25%
CN(C)CCCN(C(=O)CCc1ccccc1)c1nc2ccc(Cl)cc2s1	3.5µM*	-11%	0%	?
Cc1cc(NC(=O)CSc2ncc(C(=O)Nc3ccc(F)cc3)c(=O)n2C)no1	7%	i	nt	3%
CC(=O)Nc1ccc(OC(=O)c2ccccc2OC(C)=O)cc1	nt	nt	3%	nt
Cc1cc(Nc2cccc(Cl)c2)nc2ccc(NC(=O)c3cncc(Br)c3)cc12	2µM*	-20%	-5%	?
Cc1ccc(S(=O)(=O)N2CCCC2)cc1[N+](=O)[O-]	10%	i	-3%	0%
O=C(NCc1ccc(F)cc1)C(Cc1ccccc1)n1cccc1 (stereo not given)	11µM*	-15%	3%	2%
Cc1ccc(N2C(=O)CC(N(CCc3ccccc3)C(=S)Nc3ccc(N(C)C)cc3)C2=O)cc1 (stereo not given)	4µM*	i	0%	-31%
SMILES	GLP-1R inv ag	PTHR1 agonist	GLP-1R agonist	GLP1R cytotox
CCCc1cc(C(=O)N(C2CCCCC2)C2CCCCC2)no1	8.9µM*	-3%	-6%	-2%
Cc1cccc(-n2ncc3c(N4CCOCC4)ncnc32)c1	3.2µM*	-47%	-9%	-3%
CCN1CCN(C(=O)c2cnn3c(C(F)F)cc(-c4ccc(C)cc4)nc23)CC1	?	-24%	9%	6%
CCCCn1c(N)c(N(CCOC)C(=O)CSCc2ccc(Cl)c(Cl)c2)c(=O)[nH]c1=O	-17%	-18%	0%	6%
Cc1cc(C(=O)CSc2nc3ccccc3[nH]2)c(C)n1CC1CCCO1 (stereo not given)	4µM*	-37%	-4%	-31%
Cc1cccc(OCC(=O)N(Cc2ccc(C(C)(C)C)cc2)Cc2ccco2)c1	?	-19%	nt	1%
Cc1nn(C(C)C(=O)Nc2ccccc2C(F)(F)F)c(=O)c2c1sc1ccccc12 (stereo not given)	2%	?	nt	5%
COc1ccc2c(c1)-c1nc(NC(=O)c3cc(OC)c(OC)c(OC)c3)sc1CC2	10µM*	?	nt	?
CC(C)CNC1=C(C(=S)Nc2ccccc2)C(=O)CC(C)(C)C1	4µM*	-22%	18%	56%
